Screens as filed in PubChem.
An excerpt weighted towards active compounds, which were near 32% of everything screened.
CYP2C9 inhib = blocks human cytochrome P450 2C9; P11712; CYP2C9 Supersomes, luciferin-H conversion, luminescence; actives 20% (n = 96,000); AID 777; inhibition, % at 5 µM;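 active = blocking of liver enzyme CYP2C9 beyond about 50% at 5 µM, limit read from the data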
Target sequence (P11712 whole entry, looked up): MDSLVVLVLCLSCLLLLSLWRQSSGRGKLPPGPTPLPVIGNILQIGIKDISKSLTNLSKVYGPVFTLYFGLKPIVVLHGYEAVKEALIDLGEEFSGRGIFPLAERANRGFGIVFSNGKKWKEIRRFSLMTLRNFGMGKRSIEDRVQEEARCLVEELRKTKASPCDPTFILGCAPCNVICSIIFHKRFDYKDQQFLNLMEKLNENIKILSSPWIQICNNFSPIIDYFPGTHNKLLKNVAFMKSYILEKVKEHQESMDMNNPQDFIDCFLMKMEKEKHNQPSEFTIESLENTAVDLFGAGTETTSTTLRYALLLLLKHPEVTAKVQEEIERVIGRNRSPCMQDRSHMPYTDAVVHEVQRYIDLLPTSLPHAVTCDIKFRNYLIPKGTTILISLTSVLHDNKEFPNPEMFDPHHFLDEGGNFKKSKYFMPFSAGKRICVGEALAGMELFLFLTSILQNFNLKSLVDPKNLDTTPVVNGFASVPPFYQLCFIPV
CYP2C9 activ = CYP2C9 (human) activation; P11712; recombinant CYP2C9, luciferin-H conversion, luminescence; stronger effect = higher value; factor 1 = untreated enzyme, 0 = blocked; activation factor at 5 µM; actives 1.4% (n = 96,000); AID 1024;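 active = activation factor of 2 or more for CYP2C9 at a 5 µM dose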;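 note: 0 = sulfaphenazole-blocked wells and 1 = vehicle-only wells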
CYP2C19 inhib = inhibitors of human CYP2C19; actives 21% (n = 96,000); inhibition, % at 5 µM; CYP2C19 Supersomes, luciferin-H EGE luminescence, 30 min; P33261;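 active = CYP2C19 inhibition above a set limit at 5 µM in the primary screen, cut at about 50% in these data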;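 note: plate controls were negative control wells for no effect and 2.5 mM tranylcypromine positive control for full effect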
CYP2C19 activ = cytochrome P450 2C19 (human) activation. P33261. 96,000 tested, under 10 active. activation factor at 5 µM. recombinant CYP2C19, luciferin-H EGE luminescence; stronger effect = higher value; 0 = fully inhibited enzyme, 1 = untreated enzyme;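 active = activation factor of at least 2 at 5 µM in the primary screen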;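 note: 0 = wells with 2.5 mM tranylcypromine and 1 = vehicle-only wells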
PostGolgi ctrl = yeast control strain growth, post-Golgi counter-screen; efflux-deficient yeast background strain, growth absorbance A615, 16 h; inhibition, % at 10 µM; actives 5% (n = 98,000); AID 738
PostGolgi yeast = growth inhibition of a yeast mutant, post-Golgi transport screen. inhibition, % at 10 µM. AID 739. actives 0.9% (n = 98,000). post-Golgi transport phenotypic cell assay;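 note: yeast cells grown in 1536-well plates; yeast grown about 18 h at 30C before absorbance read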
* hit, by the source's call. Cut-off read from the data, not from the text of the source, unless noted: active = inhibition above about 30%; inactive = the rest.

SMILES	CYP2C9 inhib	CYP2C9 activ	CYP2C19 inhib	CYP2C19 activ	PostGolgi ctrl	PostGolgi yeast
CC1(C)CC(NC(=O)c2coc(=O)c(Br)c2)CC(C)(C)N1	13	0.9	0	1	20	-5
O=C(NCc1ccc(Cl)cc1)c1ccccc1Oc1ccccc1	54*	0.5	32	0.7	33*	-8
O=C(c1ccncc1)N(Cc1ccccc1)Cc1nc2ccccc2c(=O)[nH]1	93*	0.1	56*	0.4	20	3
CC1(C)CC(=O)C(C=NCCc2ccc(O)cc2)=C(O)C1	-10	1.1	-4	1	4	1
C=CCn1c(-c2cccs2)nc2nc3ccccc3nc21	22	0.8	8	0.9	9	-2
CCc1sc(C(=O)NC2CCN(C)CC2)cc1Br	39	0.6	-4	1	4	5
C=CCn1c(SCC(=O)Nc2ncc(Cc3cc(Cl)ccc3Cl)s2)nnc1-c1ccncc1	17	0.8	56*	0.4	4	-4
Cc1nc(Oc2cccc(Cl)c2)c2oc3ccccc3c2n1	3	1	-4	1	19	4
Cc1cnc(C(=O)OCC(=O)NC(=O)NC(C)C)cn1	2	1	-7	1.1	7	-1
CNC(=O)c1ccc(N(Cc2ccccc2)S(C)(=O)=O)cc1	36	0.6	52*	0.5	-7	-2
O=C(CCn1c(=O)[nH]c2ccsc2c1=O)N(CCc1ccccc1)Cc1ccccc1	65*	0.3	65*	0.3	14	6
Cn1c(SCc2nc(-c3ccc(Cl)cc3)no2)nnc1-c1cccs1	16	0.8	24	0.8	-5	-6
CCOc1ccc(-c2cnc3n2CCC3)cc1	8	0.9	-2	1	0	-2
O=C(COC(=O)c1cnccn1)c1ccc(Br)cc1	2	1	12	0.9	11	-1
O=C(NC1CCCCC1)NC1CC2CCC(C1)N2C(=O)NCc1ccccc1 (configuration not stated)	-13	1.1	-9	1.1	-3	-1
Cc1ccc(-n2c(N)c(C(=O)NCc3ccco3)sc2=S)cc1	45	0.5	11	0.9	22	-3
CC(=O)/C=C/c1ccc2ccccc2n1	-22	1.2	-6	1.1	9	6
Cc1cccc(C(C)(C)C)c1OCCn1ccnc1	66*	0.3	98*	0	2	8
C=CCNc1nc(N2CCOCC2)c(C#N)c2c1CN(C)CC2	40	0.6	14	0.9	24	-3
O=C(Nc1nc(-c2ccc3c(c2)OCO3)cs1)C1COc2ccccc2O1 (configuration not stated)	80*	0.2	39	0.6	14	-1
COc1cccc(CNC(=O)CCNS(=O)(=O)c2cccs2)c1	6	0.9	90*	0.1	14	-4
C=CCn1cnc2c(NCc3ccccc3)ncnc21	28	0.7	70*	0.3	-6	0
N#Cc1nc(COc2ccccc2)oc1N1CCCCC1	34	0.7	50	0.5	3	5
CCCNC(=O)NC(=O)CN1C(=O)NC(C)(c2ccc(C)cc2)C1=O (configuration not stated)	10	0.9	12	0.9	5	-1
COc1ccccc1NC(=O)CCC(=O)Nc1nnc(C(F)(F)F)s1	72*	0.3	-4	1	9	2
SMILES	CYP2C9 inhib	CYP2C9 activ	CYP2C19 inhib	CYP2C19 activ	PostGolgi ctrl	PostGolgi yeast
CC(=O)C1=C(O)C(=O)N(CCNCCO)C1c1ccccc1 (configuration not stated)	0	1	0	1	5	5
CCOc1ccc(C(CCc2ccccc2)NC(=O)c2ccccc2F)cc1OCC (configuration not stated)	78*	0.2	77*	0.2	10	1
Cc1ccc(C)c(N2CCN(C(=O)c3ccc4nc(-c5ccco5)c(-c5ccco5)nc4c3)CC2)c1	45	0.6	39	0.6	22	0
Cn1c(SCc2nc3ccccc3[nH]2)nnc1-c1cccs1	20	0.8	78*	0.2	-1	-5
c1ccc2c(c1)CCN(c1nc3cc4c(cc3s1)OCCO4)C2	11	0.9	11	0.9	11	-6
CC(=O)c1cccc(NC(=O)CN(C2CCCCC2)S(C)(=O)=O)c1	15	0.8	40	0.6	5	-5
CCc1cc2cc(C(=O)N3CCN(Cc4ccccc4)CC3)sc2s1	9	0.9	46	0.5	35*	18
CS(=O)(=O)Nc1ccccc1C(=O)O	14	0.9	7	0.9	1	-2
Cc1cc(NC(=O)CSc2nnc(Cc3ccccc3)o2)no1	6	0.9	-9	1.1	-1	-4
Cc1ccccc1NC(=O)C1CCCN(S(=O)(=O)c2cccc3cccnc23)C1 (configuration not stated)	-45	1.5	11	0.9	31*	-6
CN(C)CCNC(=O)C12CC3(C)CC(C)(CC(C)(C3)C1)C2	0	1	13	0.9	5	-1
CCCCCCNc1nc(NCc2ccco2)nc(OCC)n1	79*	0.2	71*	0.3	19	-7
CCN1CCN(C(c2cccs2)C(C)NC(=O)c2ccccc2F)CC1 (configuration not stated)	59*	0.4	8	0.9	2	2
N#Cc1ccccc1NC(=O)Nc1cccs1	-25	1.2	-22	1.2	8	-5
Nc1nn(S(=O)(=O)c2cccc3nsnc23)cc1-c1ccc(Br)cc1	100*	0	100*	0	72*	79*
Cc1cccc(N(C(=O)Cn2nnc3ccccc32)C(C(=O)NC(C)(C)C)c2ccsc2)c1C (configuration not stated)	-2	1	9	0.9	16	-4
CCOC(=O)N1CCN(C(=O)c2cn(-c3ccc(C)c(C)c3)c(=O)c3ccccc23)CC1	64*	0.4	24	0.8	14	18
O=C(CCN1CCc2ccccc21)c1ccc2c(c1)OCCO2	8	0.9	84*	0.2	2	-2
Cc1nc2c(-c3ccc(F)cc3)c(C)nn2c(C)c1CCC(=O)NCCN1CCOCC1	4	1	-2	1	23	0
Cc1noc(C)c1C(=O)NCCCN1CCCC1=O	-16	1.2	-13	1.1	-8	1
COc1ccc(CC(=O)Nc2c3c(nn2-c2cccc(C)c2C)CS(=O)C3)cc1OC (configuration not stated)	6	0.9	79*	0.2	-2	-8
O=C(NC1CC1)c1cc(-c2ccccn2)nc2ccccc12	10	0.9	-5	1	34*	1
COc1cccc(NC(=O)Cn2cc3c(n2)CCCCC3)c1	6	0.9	10	0.9	15	-9
COc1ccccc1N(CC(=O)Nc1cccnc1)S(C)(=O)=O	31	0.7	68*	0.3	4	3
Cc1ccc(-n2c(=O)[nH]c3cc(C(=O)NC4CCN(Cc5ccccc5)CC4)ccc3c2=O)cc1	2	1	4	1	4	13
COc1ccc(NC(=O)c2ccc(CN(c3cc(Cl)ccc3C)S(=O)(=O)c3ccccc3)cc2)cc1OC	66*	0.3	24	0.8	-5	6
